The source of these data is PubChem BioAssay (NCATS).

Assay [1] in a line: Quantitative High-Throughput drug screen in 47 multiple myeloma cell lines against the NCATS MIPE library collection: FR4_PLB cell viability assay (AID 1918924; also: nearly all actives have a fitted effect of over 35% in size). In short, it runs like this: (§1)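 Luminescent ATP measurement with CellTiter-Glo gives viability, scaled between DMSO-only wells (100%) and media-only wells (0%). Cells, 500 per well, faced library compounds for 48 hours at 37C.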

The nature of assay [2]: Quantitative High-Throughput drug screen in 47 multiple myeloma cell lines against the NCATS MIPE library collection: Delta47_JCRB cell viability assay (AID 1918925; also: nearly all actives have a fitted effect of over 45% in size). In a few lines: (§2)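 Myeloma cell lines, 500 cells per well, exposed to MIPE 4.0 library compounds for 48 h at 37C, 5% CO2. Viability from ATP by CellTiter-Glo luminescence; normalised to DMSO (100%) and media-only (0%) wells.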

Assay [3] can be described thus: Quantitative High-Throughput drug screen in 47 multiple myeloma cell lines against the NCATS MIPE library collection: EJM_DSMZ cell viability assay (AID 1918926; also: nearly all actives have a fitted effect of over 30% in size). In a few lines: as §2
Assay [4] is described as follows: Quantitative High-Throughput drug screen in 47 multiple myeloma cell lines against the NCATS MIPE library collection: AMO1_DSMZ cell viability assay (AID 1918927; also: nearly all actives have a fitted effect of over 30% in size). In a few lines: as §2
A short description of assay [5]: Quantitative High-Throughput drug screen in 47 multiple myeloma cell lines against the NCATS MIPE library collection: ARP1_JJKsccF8 cell viability assay (AID 1918928; also: nearly all actives have a fitted effect of over 40% in size). In a few lines: (§3)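 Myeloma cells, 500 per well, were exposed to MIPE 4.0 drugs by pin transfer for 48 h at 37 °C, 5% CO2. Viability was read as ATP luminescence with CellTiter-Glo, normalised to DMSO-only (100%) and medium-only (0%) wells.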

Assay [6] in a line: Quantitative High-Throughput drug screen in 47 multiple myeloma cell lines against the NCATS MIPE library collection: ARD_JJKsccE7 cell viability assay (AID 1918929). In short, it runs like this: as §2
A short description of assay [7]: Quantitative High-Throughput drug screen in 47 multiple myeloma cell lines against the NCATS MIPE library collection: Karpas620_DSMZ cell viability assay (AID 1918959). Also: nearly all actives have a fitted effect of over 30% in size. In short, it runs like this:
as §1

A short description of assay [8]: Quantitative High-Throughput drug screen in 47 multiple myeloma cell lines against the NCATS MIPE library collection: KMM1_JCRB cell viability assay (AID 1918960). Also: nearly all actives have a fitted effect of over 30% in size. In short, it runs like this: as §3
A short description of assay [9]: Quantitative High-Throughput drug screen in 47 multiple myeloma cell lines against the NCATS MIPE library collection: Karpas417_ECACC cell viability assay (AID 1918961). Conditions: Karpas417 myeloma viability, CellTiter-Glo ATP luminescence, 48 h; viability (% of DMSO): at 45.8 µM (top of the series). In a few lines: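 Steps: seed 500 cells per well; pin-transfer MIPE 4.0 library; incubate 48 h at 37C, 5% CO2, humidified; add CellTiter-Glo, 5 min room temperature; read luminescence.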

Assay [10] is described as follows: Primary redox qHTS assay for identification of artifact compounds. (AID 1845223). In a few lines:
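Amplex Red (25 uM) and HRP (250 mU/mL) in HBSS, with compounds for 15 min, then 250 uM DTT for 30 min, room temperature, dark. Fluorescence 525/598 nm read; normalized to DMSO and 10 uM DA3003; Hill fit.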

Results filed as inconclusive are left out. The source made the active and inactive calls. Calls follow the shape of the dose curve; as a rule, active = well fitted curve in the direction sought with a large enough effect; inconclusive = small, poorly fitted or top-dose-only effect, or another doubt; inactive = no such curve, though single readings can be large; an effect the other way counts as inactive or inconclusive.
Potency is read from the fitted curve at half-maximal effect.

`COc1cc(NCc2ccc3nc(N)nc(N)c3c2C)cc(OC)c1OC`: the Potency in [1] was 16.6 µM (active); in assay [2], 18.7 µM (active); in assay [3] it was 8.33 µM (active); in assay [4] it was 0.935 µM (active); in [5], 2.96 µM (active); in assay [6], 1.05 µM (active). In addition, the Potency in assay [7] is 6.62 µM (active); in assay [8], 1.18 µM (active); in assay [9] it was 4.18 µM (active).

As for `CCCCc1oc2ccc(NS(C)(=O)=O)cc2c1C(=O)c1ccc(OCCCN(CCCC)CCCC)cc1`, in assay [10], the Potency entry was “inactive”. For the same molecule, the Potency in assay [1] was 16.6 µM (active); in assay [2] it was 11.8 µM (active); in assay [3], 16.6 µM (active); in [5], 16.6 µM (active); in [6] it was 16.6 µM (active); in [7] it was 20.9 µM (active). Also, the Potency in assay [8] was 20.9 µM (active).

Turning to `C1CCC(C(CC2CCCCN2)C2CCCCC2)CC1` (stereo not drawn), the Potency in [1] is 11.8 µM (active); in assay [2] it was 13.2 µM (active); in assay [3] it was 26.4 µM (active); in assay [4], 18.7 µM (active); in assay [5] it was 23.5 µM (active); in [6], 26.4 µM (active). Moreover, the results for the Potency in assay [7], in [8] and in assay [9] were 14.8 µM (active), 14.8 µM (active) and 18.7 µM (active), respectively.

As to `CC1=NN(c2ccccc2)C(=O)C1`, the Potency in assay [10] was 3.36 µM (active). Also, the Potency result in [1], in [2], in [6], in assay [7] and in [8] was “inactive” throughout.

As for `CCc1c2c(nc3ccc(OC(=O)N4CCC(N5CCCCC5)CC4)cc13)-c1cc3c(c(=O)n1C2)COC(=O)[C@]3(O)CC`, the Potency in [1] was 0.935 µM (active); in assay [2], 1.32 µM (active); in assay [3], 4.69 µM (active); in assay [4], 1.32 µM (active); in assay [5], 0.743 µM (active); in assay [6], 0.0105 µM (active). Besides, the Potency in assay [8] is 0.935 µM (active).

On to `Cc1onc(-c2ccccc2Cl)c1C(=O)N[C@@H]1C(=O)N2[C@@H]1SC(C)(C)[C@@H]2C(=O)O`, for which the Potency entry in assay [10], in assay [1], in assay [2], in assay [3], in assay [5] and in assay [6] was “inactive” throughout. Also, the Potency entry in assay [7], in assay [8] and in assay [9] was “inactive” in each case.

For `CCCc1nc(C)c2c(=O)[nH]c(-c3cc(S(=O)(=O)N4CCN(CC)CC4)ccc3OCC)nn12`, the Potency in [1] was 8.33 µM (active); in assay [2] it was 5.9 µM (active); in [3], 9.35 µM (active); in [4], 7.43 µM (active); in [6], 6.62 µM (active); in assay [7] it was 2.35 µM (active). In addition, the Potency in [8] is 3.72 µM (active).

Regarding `COC(=O)Nc1nc2ccc(C(=O)c3ccccc3)cc2[nH]1`, the Potency in [1] was 0.296 µM (active); in assay [2], 1.66 µM (active); in assay [3] it was 4.69 µM (active); in [5], 0.743 µM (active).

For `COC(c1ccccc1)(c1ccccc1)[C@H](Oc1nc(C)cc(C)n1)C(=O)O`, the Potency entry in [1], in [2], in assay [3], in assay [4], in [6] and in assay [7] was “inactive” in each case. Further, the Potency result in [8] and in [9] was “inactive” throughout.

For `CC[C@H](C)C(=O)O[C@H]1C[C@@H](C)C=C2C=C[C@H](C)[C@H](CC[C@@H]3C[C@@H](O)CC(=O)O3)[C@H]21`, the Potency result in assay [10], in [3], in assay [6], in [7] and in [8] was “inactive” in each case. Moreover, the Potency in assay [1] is 11.8 µM (active).

`COC(=O)Nc1nc2ccc(Sc3ccccc3)cc2[nH]1`: the Potency in [1] is 0.935 µM (active); in assay [2], 1.05 µM (active); in assay [3], 16.6 µM (active); in assay [4], 0.833 µM (active); in assay [5] it was 1.18 µM (active); in assay [6], 1.32 µM (active). Further, the Potency in assay [8] was 1.18 µM (active).

Consider `Nc1nc(F)nc2c1ncn2[C@@H]1O[C@H](CO)[C@@H](O)[C@@H]1O`, for which the Potency result in [10] is “inactive”. Further, the Potency in [1] was 0.187 µM (active); in assay [2] it was 0.148 µM (active); in assay [3], 0.418 µM (active); in [4] it was 0.372 µM (active); in assay [5], 0.264 µM (active); in [6], 0.332 µM (active). The Potency in assay [7] is 0.296 µM (active); in [8] it was 0.526 µM (active); in [9], 0.0469 µM (active).

In the case of `COc1ncnc(NS(=O)(=O)c2ccc(N)cc2)c1OC`, the Potency entry in assay [1], in [2], in [3], in [6], in assay [7] and in [9] was “inactive” in each case.

In the case of `CC(C)NCC(O)c1ccc(NS(C)(=O)=O)cc1` (stereo not drawn), the Potency entry in [1], in [2], in assay [3], in [6], in [8] and in assay [9] was “inactive” each time.

Take `Nc1[nH]c(=O)ncc1F`: the Potency entry in [1], in [2], in assay [3], in assay [6], in assay [7] and in [8] was “inactive” each time.

As for `Cc1cccc(Nc2ccncc2S(=O)(=O)NC(=O)NC(C)C)c1`, the Potency result in assay [1], in [2], in [3], in assay [5], in [7] and in assay [8] was “inactive” in each case.

With `CN1CCN(c2c(F)cc3c(=O)c(C(=O)O)cn4c3c2OCN4C)CC1`, the Potency entry in [1], in assay [2], in assay [3], in assay [5], in [6] and in assay [7] was “inactive” in each case. Moreover, in [8], the Potency result was “inactive”.

Consider `Cc1ccc(S(=O)(=O)N[C@@H](Cc2ccccc2)C(=O)CCl)cc1`, for which the Potency in assay [1] was 20.9 µM (active); in assay [2], 5.26 µM (active); in assay [3], 16.6 µM (active); in assay [5] it was 20.9 µM (active); in assay [6], 16.6 µM (active); in [7], 11.8 µM (active). Further, the Potency in assay [8] was 13.2 µM (active); in assay [9], 11.8 µM (active).

`Cc1cccc(N(C)C(=S)Oc2ccc3ccccc3c2)c1`: the Potency entry in [1], in [2], in assay [3], in assay [5] and in assay [7] was “inactive” throughout. Besides, the Potency in [6] is 20.9 µM (active).

On to `NNC(=O)c1ccncc1`, for which the Potency result in assay [1], in [2], in [4], in assay [5], in assay [6] and in assay [7] was “inactive” each time. Moreover, the Potency entry in assay [8] was “inactive”.

On to `O=C(O)CSCC(=O)NC1CCSC1=O` (stereo not drawn), for which the Potency entry in assay [1], in assay [2], in assay [3], in assay [5], in assay [6] and in [7] was “inactive” throughout.

Take `CN(C)CCc1c[nH]c2ccc(CS(=O)(=O)N3CCCC3)cc12`: the Potency entry in assay [1], in assay [2], in assay [3], in assay [5] and in assay [7] was “inactive” each time.

As to `COc1cccc(N(C)C(=S)Oc2ccc3c(c2)CCCC3)n1`, the Potency result in assay [1], in assay [2] and in assay [3] was “inactive” throughout. For the same molecule, the Potency in [6] is 23.5 µM (active).

Regarding `CCOCC(O)COc1ccc(NC(=O)CC[S+](C)C)cc1` (stereo not drawn), the Potency result in [1], in [2], in assay [3], in assay [6], in [7] and in [8] was “inactive” each time.
